Source: PubChem BioAssay (NCI)
About 83,000 compounds went through this panel and 20% of them were active in at least one assay; those are over-represented in the sample as a whole.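 Growth was measured after 48 h exposure to one concentration of compound in 96-well plates. Values under 10 count as active.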 Calls of active or inactive are those of the source.

What was measured:
Experiment in all cases: NCI-60 one-dose screen, 48 h (100 = growth as untreated, 0 = no growth, -100 = all killed)
Conditions in all cases: 10 µM unless noted
T-47D breast = test system: T-47D breast
BT-549 breast = test system: BT-549 breast
MDA-MB-435 melanoma = test system: MDA-MB-435 melanoma
SW-620 colon = test system: SW-620 colon
MCF7 breast = test system: MCF7 breast
HCT-116 colon = test system: HCT-116 colon
HCC-2998 colon = test system: HCC-2998 colon
KM12 colon = test system: KM12 colon

Measured: growth

COc1ccc(N=C2NN=C(c3c[nH]c4ccccc34)CS2)cc1OC
active: BT-549 breast -0.386% | MDA-MB-435 melanoma -8.16%
inactive: T-47D breast 57.5% | SW-620 colon 50.4% | MCF7 breast 42.1% | HCT-116 colon 39.1% | HCC-2998 colon 71.7% | KM12 colon 23.7%

CCCCCCCCn1ccc2cc(NC(=O)CN3CCN(c4cc(C)nc(Cl)n4)CC3)ccc21
inactive: T-47D breast 67.8% | BT-549 breast 75% | MDA-MB-435 melanoma 84.1% | SW-620 colon 95.3% | MCF7 breast 75.4% | HCT-116 colon 79.2% | HCC-2998 colon 106% | KM12 colon 91.9%

CCOC(=O)c1cnn(CC(C)O)c1NC(=O)NCc1cccc(F)c1 (stereo not drawn)
inactive: T-47D breast 100% | BT-549 breast 101% | MDA-MB-435 melanoma 107% | SW-620 colon 102% | MCF7 breast 104% | HCT-116 colon 84% | HCC-2998 colon 94.9% | KM12 colon 106%

CC(=O)O[C@H]1CC[C@]2(C)[C@H]3CC=C4[C@@H]5CC(C)(C)CC[C@]5(C(=O)N5CCN(CCC#N)CC5)CC[C@@]4(C)[C@]3(C)CC[C@H]2C1(C)C
inactive: T-47D breast 29% | BT-549 breast 40.9% | MDA-MB-435 melanoma 31.5% | SW-620 colon 19.4% | MCF7 breast 11.6% | HCC-2998 colon 47.7% | KM12 colon 28.6%
active: HCT-116 colon -2.33%

O=C(Cc1ccc(/C=C/C(=O)c2ncc[nH]2)cc1)Nc1cc(F)c(F)c(F)c1
inactive: T-47D breast 49.9% | BT-549 breast 66.7% | MDA-MB-435 melanoma 51.2% | SW-620 colon 13.1% | MCF7 breast 10.4% | HCT-116 colon 15.8% | HCC-2998 colon 75.2% | KM12 colon 24.7%

CCCCCCCCCCOC(=O)c1nn(C(C)=O)c2cc(C)c(C)cc12
inactive: T-47D breast 99.7% | BT-549 breast 90.5% | MDA-MB-435 melanoma 100% | SW-620 colon 97.3% | MCF7 breast 94% | HCT-116 colon 75.4% | HCC-2998 colon 105% | KM12 colon 104%

Cc1ccc2c(c1)nc(C)n2-c1ncnc2c1CC(C)c1cc(O)ccc1N2C (stereo not drawn)
active: MDA-MB-435 melanoma 3.76%
inactive: T-47D breast 33.6% | BT-549 breast 40.8% | SW-620 colon 21.5% | MCF7 breast 19.8% | HCT-116 colon 15.4% | HCC-2998 colon 78.4% | KM12 colon 35.6%

c1cc(OCCN2CCCCC2)ccc1CNc1ccc2nc(CCC3CCCCC3)[nH]c2c1
active: T-47D breast -29.6% | MDA-MB-435 melanoma -54.2% | SW-620 colon 2.97% | MCF7 breast -3.08% | HCC-2998 colon -13.5%
inactive: BT-549 breast 73.6% | HCT-116 colon 12.9% | KM12 colon 43%

Cc1[nH]n(-c2cccc(Cl)c2)c(=O)c1/C=C1\C=c2ccccc2=CC1=O
active: T-47D breast -7.69% | MCF7 breast 8.67% | HCT-116 colon 8.69% | HCC-2998 colon -22.2%
inactive: BT-549 breast 90.2% | MDA-MB-435 melanoma 20.7% | SW-620 colon 31% | KM12 colon 21.2%

C=C(C)[C@@H]1CC[C@]2(COC3CCCCO3)CC[C@]3(C)[C@H](CC[C@@H]4[C@@]5(C)C=C(C=O)C(=O)C(C)(C)[C@@H]5CC[C@]43C)[C@@H]12 (stereo partly drawn)
active: T-47D breast -48.9% | BT-549 breast -58.5% | MDA-MB-435 melanoma -56.4% | SW-620 colon -37.8% | MCF7 breast -58.4% | HCT-116 colon -92.4% | HCC-2998 colon -59% | KM12 colon -10.2%

CCN(CC)CCCNc1cc(OC)c(OC)c2cccnc12
active: HCT-116 colon 9.79%
inactive: T-47D breast 33.8% | BT-549 breast 81.2% | MDA-MB-435 melanoma 42.3% | SW-620 colon 58.4% | MCF7 breast 31.4% | HCC-2998 colon 76.1% | KM12 colon 84.1%

O=C(O)CCCCCCCCCCN1C(=O)/C(=C2/C(=O)N(CC(=O)O)c3ccc(Br)cc32)SC1=S
inactive: T-47D breast 77.9% | BT-549 breast 105% | MDA-MB-435 melanoma 102% | SW-620 colon 106% | MCF7 breast 82.9% | HCT-116 colon 87.2% | HCC-2998 colon 115% | KM12 colon 40.2%

COc1ccc(-c2nc3ccc(C)cc3c3c2c(=O)n(C)c(=O)n3C)cc1OC
inactive: T-47D breast 106% | BT-549 breast 120% | MDA-MB-435 melanoma 90% | SW-620 colon 103% | MCF7 breast 97.7% | HCT-116 colon 105% | HCC-2998 colon 98.2% | KM12 colon 116%

C=C1C(=O)O[C@H]2[C@H]1CC/C(COC(=O)NCc1ccc(Cn3c(=O)sn(-c4ccc(I)cc4)c3=O)cc1)=C\CC[C@@]1(C)O[C@@H]21
inactive: T-47D breast 45.2% | BT-549 breast 74.5% | MDA-MB-435 melanoma 80.9% | MCF7 breast 38.6% | HCT-116 colon 28.3% | HCC-2998 colon 105% | KM12 colon 98.4%
active: SW-620 colon 3.86%

FC(F)(F)c1[nH]ncc1-c1nc2ccc3[nH]ncc3c2c2c1CCCC2
active: T-47D breast 0% | BT-549 breast -24% | SW-620 colon 7.83% | MCF7 breast 1.69% | HCT-116 colon 1.68% | HCC-2998 colon 5.29%
inactive: MDA-MB-435 melanoma 32.1% | KM12 colon 11.1%

Cc1sc2nc(NCCN)[nH]c(=O)c2c1C
inactive: T-47D breast 95% | BT-549 breast 94.3% | MDA-MB-435 melanoma 84.9% | SW-620 colon 95.5% | MCF7 breast 89.6% | HCT-116 colon 97.8% | HCC-2998 colon 101% | KM12 colon 84.3%

COc1cc(-c2ccc(-c3ccc(C(=N)N)cc3)s2)cc(OC)c1OC
active: HCC-2998 colon -19.6%
inactive: T-47D breast 55.2% | BT-549 breast 86.3% | MDA-MB-435 melanoma 40.4% | SW-620 colon 20.9% | MCF7 breast 13.6% | HCT-116 colon 15% | KM12 colon 23.4%

O=S(=O)(NCCNc1nccc(-c2c(-c3ccc(F)c(O)c3)nc3sccn23)n1)c1ccc(Cl)cc1
inactive: BT-549 breast 29.9% | SW-620 colon 52.3% | MCF7 breast 13.5% | HCT-116 colon 16.7% | HCC-2998 colon 59.6% | KM12 colon 12.6%
active: T-47D breast 2.76% | MDA-MB-435 melanoma 3.65%

NC(=O)c1ccccc1OCC(=O)Nc1ccc(Cl)c(Cl)c1
inactive: T-47D breast 79.8% | BT-549 breast 93.2% | MDA-MB-435 melanoma 103% | SW-620 colon 102% | MCF7 breast 79.7% | HCT-116 colon 100% | HCC-2998 colon 103% | KM12 colon 100%

O=C(Nc1cc(Cl)ccc1O)c1ccccc1Nc1ccnc(C(F)(F)F)c1
inactive: BT-549 breast 33.2% | MDA-MB-435 melanoma 29.1% | SW-620 colon 15%
active: T-47D breast 0.662% | MCF7 breast 8.95% | HCT-116 colon 2.14% | HCC-2998 colon 3.95% | KM12 colon 7.26%

Nc1ncnc2c1N=C(c1ccc(Cl)cc1)CC(c1cccc(Nc3ccnc4cc(Cl)ccc34)c1)N2 (stereo not drawn)
inactive: T-47D breast 85.9% | BT-549 breast 78.5% | MDA-MB-435 melanoma 58% | SW-620 colon 72.2% | MCF7 breast 19.5% | HCT-116 colon 14.9% | HCC-2998 colon 70.4% | KM12 colon 56.1%

CNC(=O)c1cc(Oc2ccc3c(c2)sc2nc(-c4ccc(NC(=O)[C@@H](NC(=O)OC)C(C)C)cc4)cn23)ccn1
inactive: BT-549 breast 14.2% | MDA-MB-435 melanoma 38.5% | SW-620 colon 84.3% | MCF7 breast 51.6% | HCT-116 colon 55% | HCC-2998 colon 93.4% | KM12 colon 32.8%
active: T-47D breast 8.68%

C#CCOc1cccc(Nc2ncnc3cc(NC(=O)CCl)ccc23)c1
active: T-47D breast -48.9% | BT-549 breast -55.4% | MDA-MB-435 melanoma -75.2% | SW-620 colon -49.7% | MCF7 breast -15.9% | HCT-116 colon -61.1% | HCC-2998 colon -67.2% | KM12 colon -69.5%

CN1CCN(c2ccc(NC3=CC(=O)c4ncncc4C3=O)cc2)CC1
active: T-47D breast -48.2% | BT-549 breast -90.9% | MDA-MB-435 melanoma -90.3% | SW-620 colon -64.1% | MCF7 breast -64.3% | HCT-116 colon -53.6% | HCC-2998 colon -78.2% | KM12 colon -75.9%

Cc1ccc2c(c1)sc1nc(-c3c[nH]c4ccccc34)c(Nc3ccccc3)n12
inactive: T-47D breast 96% | BT-549 breast 98.5% | MDA-MB-435 melanoma 97% | SW-620 colon 94.7% | MCF7 breast 98.4% | HCT-116 colon 104% | HCC-2998 colon 106% | KM12 colon 105%

O=C(NC1CCC(Br)CC1)C1CCCC(S(=O)(=O)NC2CCCCC2)C1 (stereo not drawn)
active: T-47D breast -9.71% [25 µM] | MCF7 breast 6.38% [25 µM]
inactive: BT-549 breast 21.6% [25 µM] | MDA-MB-435 melanoma 14.4% [25 µM] | SW-620 colon 31.2% [25 µM] | HCT-116 colon 17% [25 µM] | HCC-2998 colon 24.6% [25 µM] | KM12 colon 16.9% [25 µM]

c1cc(OCCCCCOc2cccc(-c3nc4ccccc4[nH]3)c2)cc(-c2nc3ccccc3[nH]2)c1
active: BT-549 breast 6.65% | MDA-MB-435 melanoma 8.32% | MCF7 breast -2.42% | HCT-116 colon 7.44% | KM12 colon 8.91%
inactive: T-47D breast 12.2% | SW-620 colon 12.7% | HCC-2998 colon 14.2%

O=C1CCC(C(=O)N/N=C/c2cc(F)ccc2F)N1 (stereo not drawn)
inactive: T-47D breast 97.2% | BT-549 breast 103% | MDA-MB-435 melanoma 100% | SW-620 colon 106% | MCF7 breast 93.4% | HCT-116 colon 103% | HCC-2998 colon 107% | KM12 colon 104%

O=C1/C(=C/c2ccc(Cl)cc2)CN(C(=O)C(Cl)Cl)C/C1=C\c1ccc(Cl)cc1
active: T-47D breast -58.3% | BT-549 breast -82.6% | MDA-MB-435 melanoma -95.3% | SW-620 colon -78.9% | MCF7 breast -70.8% | HCT-116 colon -86.6% | HCC-2998 colon -91.8% | KM12 colon -81.9%

COC(=O)c1nc(-c2ccccc2)oc1S(=O)(=O)N1CCCC(C)C1 (stereo not drawn)
inactive: T-47D breast 69.2% | BT-549 breast 75% | MDA-MB-435 melanoma 84.5% | SW-620 colon 35.4% | MCF7 breast 47.3% | HCT-116 colon 63.9% | HCC-2998 colon 104% | KM12 colon 97.7%

CN(C)CCC(=O)C1CC1
inactive: T-47D breast 97.6% | BT-549 breast 99.7% | MDA-MB-435 melanoma 105% | SW-620 colon 102% | MCF7 breast 108% | HCT-116 colon 96.1% | HCC-2998 colon 103% | KM12 colon 109%
